From PubChem BioAssay AID1159580 (chemical genetic matrix, 2015)
Out of some 5,500 compounds screened, about 2,000 (36%) were called active. Inconclusive results (about 18%) are left out. Rule as the data show it: active = normalized growth mostly below about 0.91 (no sharp cut-off); inconclusive = no clear call, values can overlap the other calls; inactive = mostly above about 0.92. This is one part of the list.

Experiment: chemical genetic growth profiling, strain panel (AID 1159580);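 also: tested at 20 µM; growth read once vehicle control cultures reached saturation at 30 °C; 1 = growth at the plate median or of vehicle wells; lower values mean less growth of the strain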
Details: growth OD

Measured: normalized growth

COc1ccc2c(c1C(C)C)CCC1C(C)(C)C(=O)CCC21C (stereo unspecified)
active: S. cerevisiae deletion strains, locus YNL307C, strain MCK1, active compounds read low 0.854
inactive: S. cerevisiae deletion strains, locus YAL013W, strain DEP1, active compounds read low 1 | S. cerevisiae deletion strains, locus YBR021W, strain FUR4, active compounds read low 1 | S. cerevisiae deletion strains, locus YBR229C, strain ROT2, active compounds read low 0.988 | S. cerevisiae deletion strains, locus YCL029C, strain bik1, active compounds read low 0.955 | S. cerevisiae deletion strains, locus YDL035C, strain GPR1, active compounds read low 0.972 | S. cerevisiae deletion strains, locus YDL074C, strain BRE1, active compounds read low 0.969 | S. cerevisiae deletion strains, locus YDL101C, strain DUN1, active compounds read low 0.996 | S. cerevisiae deletion strains, locus YDL134C, strain PPH21, active compounds read low 0.976 | S. cerevisiae deletion strains, locus YDL185W, strain tfp1, active compounds read low 0.982 | S. cerevisiae deletion strains, locus YDL192W, strain arf1, active compounds read low 0.974 | S. cerevisiae deletion strains, locus YDR101C, strain arx1, active compounds read low 0.981 | S. cerevisiae deletion strains, locus YDR150W, strain NUM1, active compounds read low 0.96 | S. cerevisiae deletion strains, locus YDR162C, strain NBP2, active compounds read low 0.983 | S. cerevisiae deletion strains, locus YDR318W, strain mcm21, active compounds read low 0.968 | S. cerevisiae deletion strains, locus YDR388W, active compounds read low 0.977 | S. cerevisiae deletion strains, locus YDR502C, strain sam2, active compounds read low 0.982 | S. cerevisiae deletion strains, locus YEL061C, strain CIN8, active compounds read low 0.988 | S. cerevisiae deletion strains, locus YER110C, active compounds read low 0.982 | S. cerevisiae deletion strains, locus YER155C, strain BEM2, active compounds read low 0.991 | S. cerevisiae deletion strains, locus YER167W, strain BCK2, active compounds read low 0.95 | S. cerevisiae deletion strains, locus YGL078C, strain dbp3, active compounds read low 0.977 | S. cerevisiae deletion strains, locus YGL086W, strain mad1, active compounds read low 0.961 | S. cerevisiae deletion strains, locus YGL248W, strain PDE1, active compounds read low 0.976 | S. cerevisiae deletion strains, locus YGR078C, strain PAC10, active compounds read low 1 | S. cerevisiae deletion strains, locus YGR135W, strain pre9, active compounds read low 0.984 | S. cerevisiae deletion strains, locus YGR229C, strain SMI1, active compounds read low 0.974 | S. cerevisiae deletion strains, locus YGR252W, strain gcn5, active compounds read low 0.98 | S. cerevisiae deletion strains, locus YHR030C, strain SLT2, active compounds read low 0.979 | S. cerevisiae deletion strains, locus YHR079C, strain IRE1 (second series), active compounds read low 0.96 | S. cerevisiae deletion strains, locus YHR094C, strain hxt1, active compounds read low 0.974 | S. cerevisiae deletion strains, locus YHR129C, strain ARP1, active compounds read low 0.983 | S. cerevisiae deletion strains, locus YHR200W, strain rpn10, active compounds read low 0.955 | S. cerevisiae deletion strains, locus YIL066C, strain RNR3, active compounds read low 0.979 | S. cerevisiae deletion strains, locus YIL073C, strain SPO22, active compounds read low 0.921 | S. cerevisiae deletion strains, locus YIL125W, strain kgd1, active compounds read low 0.971 | S. cerevisiae deletion strains, locus YIR030C, strain dcg1, active compounds read low 0.97 | S. cerevisiae deletion strains, locus YJL095W, strain BCK1, active compounds read low 0.954 | S. cerevisiae deletion strains, locus YJL134W, strain LCB3, active compounds read low 0.983 | S. cerevisiae deletion strains, locus YJL168C, strain set2, active compounds read low 0.984 | S. cerevisiae deletion strains, locus YJL187C, strain SWE1 (second series), active compounds read low 0.986 | S. cerevisiae deletion strains, locus YJR043C, strain POL32, active compounds read low 0.962 | S. cerevisiae deletion strains, locus YJR075W, strain HOC1, active compounds read low 1 | S. cerevisiae deletion strains, locus YKL009W, strain mrt4, active compounds read low 0.966 | S. cerevisiae deletion strains, locus YKL068W, active compounds read low 0.976 | S. cerevisiae deletion strains, locus YKL085W, strain MDH1 (second series), active compounds read low 0.967 | S. cerevisiae deletion strains, locus YKL085W, strain MDH1, active compounds read low 0.967 | S. cerevisiae deletion strains, locus YKL190W, strain CNB1, active compounds read low 0.988 | S. cerevisiae deletion strains, locus YKR001C, strain vps1, active compounds read low 0.979 | S. cerevisiae deletion strains, locus YLR039C, strain RIC1, active compounds read low 0.995 | S. cerevisiae deletion strains, locus YLR058C, strain SHM2, active compounds read low 0.981 | S. cerevisiae deletion strains, locus YLR102C, strain apc9, active compounds read low 0.978 | S. cerevisiae deletion strains, locus YLR262C, strain YPT6, active compounds read low 0.994 | S. cerevisiae deletion strains, locus YLR268W, strain sec22, active compounds read low 0.995 | S. cerevisiae deletion strains, locus YLR330W, strain CHS5, active compounds read low 0.985 | S. cerevisiae deletion strains, locus YLR342W, strain FKS1 (second series), active compounds read low 0.973 | S. cerevisiae deletion strains, locus YLR371W, strain rom2, active compounds read low 0.979 | S. cerevisiae deletion strains, locus YLR418C, strain cdc73, active compounds read low 0.946 | S. cerevisiae deletion strains, locus YML016C, strain PPZ1, active compounds read low 0.978 | S. cerevisiae deletion strains, locus YML032C, strain rad52, active compounds read low 0.964 | S. cerevisiae deletion strains, locus YML124C, strain tub3, active compounds read low 0.961 | S. cerevisiae deletion strains, locus YMR078C, strain ctf18, active compounds read low 0.96 | S. cerevisiae deletion strains, locus YMR223W, strain ubp8, active compounds read low 0.959 | S. cerevisiae deletion strains, locus YMR263W, strain SAP30, active compounds read low 1.01 | S. cerevisiae deletion strains, locus YMR307W, strain GAS1, active compounds read low 0.84 | S. cerevisiae deletion strains, locus YNL067W, strain RPL9B, active compounds read low 1.01 | S. cerevisiae deletion strains, locus YNL128W, strain TEP1, active compounds read low 1.01 | S. cerevisiae deletion strains, locus YNL153C, strain GIM3, active compounds read low 1 | S. cerevisiae deletion strains, locus YNL233W, strain BNI4, active compounds read low 0.98 | S. cerevisiae deletion strains, locus YNL250W, strain rad50, active compounds read low 0.972 | S. cerevisiae deletion strains, locus YNL271C, strain bni1, active compounds read low 0.977 | S. cerevisiae deletion strains, locus YNL298W, strain CLA4, active compounds read low 0.982 | S. cerevisiae deletion strains, locus YNL322C, strain KRE1, active compounds read low 0.992 | S. cerevisiae deletion strains, locus YNR052C, strain pop2, active compounds read low 0.991 | S. cerevisiae deletion strains, locus YOL006C, strain TOP1, active compounds read low 0.896 | S. cerevisiae deletion strains, locus YOL012C, strain htz1 1.19 | S. cerevisiae deletion strains, locus YOL147C, strain pex11, active compounds read low 0.975 | S. cerevisiae deletion strains, locus YOR061W, strain CKA2, active compounds read low 0.977 | S. cerevisiae deletion strains, locus YOR069W, strain VPS5, active compounds read low 0.983 | S. cerevisiae deletion strains, locus YOR136W, strain idh2, active compounds read low 0.981 | S. cerevisiae deletion strains, locus YOR144C, strain elg1, active compounds read low 0.978 | S. cerevisiae deletion strains, locus YOR184W, strain ser1, active compounds read low 0.899 | S. cerevisiae deletion strains, locus YOR316C, strain cot1, active compounds read low 0.967 | S. cerevisiae deletion strains, locus YPL055C, strain LGE1, active compounds read low 1.01 | S. cerevisiae deletion strains, locus YPL241C, strain CIN2, active compounds read low 0.984 | S. cerevisiae deletion strains, locus YPR119W, strain clb2, active compounds read low 0.971 | S. cerevisiae deletion strains, locus YPR141C, strain kar3, active compounds read low 0.97 | S. cerevisiae deletion strains, locus YPR163C, strain tif3, active compounds read low 0.984 | S. cerevisiae deletion strains, locus YPR167C, strain met16, active compounds read low 0.97 | S. cerevisiae deletion strains, strain wtn01, active compounds read low 0.975 | S. cerevisiae strains, strain wild type, active compounds read low 0.998
